Shown are actives, neighbours in structure and some others; about 1.3% of the full set was active somewhere.
PERK inhibitor = inhibitors of human PERK kinase. CHO PERK-DD fusion, SEAP luminescence translation reporter. AID 1416. 220,000 compounds, 0.17% hits. inhibition, % at 5.6 µM;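 active = inhibition above the mean inhibition of all tested compounds plus 3 SD, set separately per screening campaign, cut at about 2.9% in these data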;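 also: PERK kinase domain activated by AP20187 dimerizer at 100 nM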
S1P4 antag = antagonists of human S1P4 receptor; O95977; S1P4-expressing cells, antagonist mode, reporter read-out; inhibition, % at 4.98 µM; 220,000 compounds, 0.26% hits; AID 1510; in the data active = inhibition above about 29%
Target sequence (O95977 whole entry, looked up): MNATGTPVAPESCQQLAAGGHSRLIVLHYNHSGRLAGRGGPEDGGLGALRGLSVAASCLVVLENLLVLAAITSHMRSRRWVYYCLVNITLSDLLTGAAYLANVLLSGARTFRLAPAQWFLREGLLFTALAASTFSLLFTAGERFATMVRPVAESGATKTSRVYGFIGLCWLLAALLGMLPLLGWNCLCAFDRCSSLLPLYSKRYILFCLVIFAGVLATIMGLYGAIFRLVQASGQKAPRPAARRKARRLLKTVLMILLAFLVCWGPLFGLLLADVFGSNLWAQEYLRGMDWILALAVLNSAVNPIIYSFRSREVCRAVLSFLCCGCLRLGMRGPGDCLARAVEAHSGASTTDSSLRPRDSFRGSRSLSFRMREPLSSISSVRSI
S1P3 antagonist = S1P3 (human) receptor antagonism; CHO S1P3 NFAT-BLA reporter, FRET fluorescence, antagonist mode; inhibition, % at 4.98 µM; 170,000 compounds, 0.27% hits; AID 485;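 active = inhibition above the plate cutoff, the mean inhibition of test wells on that plate plus 3 SD, cut at about 28% in these data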;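 also: cells challenged with S1P at its EC80 of 0.8 µM; blue over green emission ratio from cleaved BLA substrate after 4 h stimulation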
Calpain2 inh = inhibitors of pig calpain II; inhibition, % at 16 µM; purified calpain II, fluorogenic peptide substrate, 30 min; 220,000 compounds, 0.37% hits;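 active = inhibition above about 50%, limit read from the data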
S1P4 agonist = agonists of human S1P4 receptor; S1P4-expressing cell line, agonist reporter assay; activation, % at 4.98 µM; 220,000 compounds, 0.35% hits; AID 1509; in the data active = activation above about 11%
S1P4 antag conf = confirmation of human S1P4 receptor antagonists. AID 1524. inhibition, % at 4.98 µM. 520 compounds, 71% hits. S1P4-expressing cell line, antagonist mode, reporter read-out. shares compounds with S1P4 antag; in the data active = inhibition above about 30%
S1P1 antagonist = human S1P1 antagonism as S1P4 antagonist counter-screen | inhibition, % at 4.98 µM | shares compounds with S1P4 antag | cell-based S1P1 antagonist counterscreen, inhibition | 520 compounds, 37% hits | AID 1564; in the data active = inhibition above about 40%;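 also: receptor stimulated with S1P near its EC80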
Numbers stand for hits; . = inactive; / = not tested or not shown.

SMILES	PERK inhibitor	S1P4 antag	S1P3 antagonist	Calpain2 inh	S1P4 agonist	S1P4 antag conf	S1P1 antagonist
Nc1nc(CCl)nc(Nc2cccc3ccccc23)n1	.	33	.	.	.	55	.
Cc1ccc(NNC(=O)c2ccc(Cl)cc2)nn1	.	.	.	.	.	/	/
O=C(c1cnn2c(C(F)F)cc(-c3ccccc3)nc12)N1CCN2CCCC2C1 (stereo not drawn)	.	35	.	.	.	.	.
Cc1ccc(S(=O)(=O)CCN2C=CC(C(F)(F)F)=NCC2)cc1	.	32.6	.	.	.	.	.
CC(=O)Nc1nc(=O)c2ccccc2s1	.	.	.	.	.	/	/
O=C(Nc1ccc(Cl)cc1)c1cccnc1N1CCCCC1	.	95	/	.	.	.	.
CC1CCCCC1NC(=O)CN1C(=O)c2cccc(N)c2C1=O (stereo not drawn)	.	32	.	.	.	30	.
Cc1ccc(-n2nnnc2C(Cl)c2nnnn2-c2ccc(C)cc2)cc1	.	47	.	.	.	74	.
Cc1cc(Br)c2c(c1)/C(=C/C(=O)c1cccs1)C(=O)N2	.	35	.	.	.	68	43
COC(=O)COc1ccc(S(=O)(=O)N2CCN(c3ccccc3F)CC2)cc1C	.	34.6	.	.	.	.	.
O=C(/C=C/c1ccccc1)NC1CCSC1=O (stereo not drawn)	.	.	.	.	.	/	/
Cc1cc(NC(=O)c2ccc([N+](=O)[O-])o2)ccc1NC(=O)c1ccco1	.	90	.	.	.	107	58
Cc1[nH]n(-c2ccc([N+](=O)[O-])cc2)c(=O)c1C=NCCc1c(C)[nH]c2ccccc12	.	.	.	.	.	/	/
COc1ccc(C(=O)c2c(C(F)(F)F)oc3c2C(=O)c2ccccc2C3=O)cc1OC	.	33	/	.	.	71	57
COc1cccc(-n2nc(C#N)c(Cl)cc2=O)c1	.	93.7	.	.	.	104.1	.
CC1=CC(C)(C)Nc2ccc(OC(=O)c3ccco3)cc21	.	30	.	.	.	56	.
CCCSC1=C(C#N)C(c2ccccc2C)CC(=O)N1 (stereo not drawn)	.	.	.	.	.	/	/
CC(=O)Nc1ccc2nc(CN3CCN(Cc4ccc(F)cc4)C(CCO)C3)ccc2c1 (stereo not drawn)	.	.	.	.	.	/	/
CCOC(=O)C(=Cc1ccc(Br)cc1)C(=O)OCC	.	90.4	.	.	.	115.2	.
CC(NCc1ccc(S(N)(=O)=O)cc1)C(=O)Nc1ccc([N+](=O)[O-])cc1Cl (stereo not drawn)	.	.	.	.	.	/	/
CCCCNC(=O)CN1C(=O)c2cccc(N)c2C1=O	.	39	.	.	.	.	.
O=C1/C(=C/c2ccncc2)CCC/C1=C\c1ccncc1	.	83	.	.	.	99	.
O=C(CNc1n[nH]c(=O)[nH]c1=O)N/N=C/C1CC=CCC1 (stereo not drawn)	.	.	.	.	.	/	/
COc1ccc(C(=O)Nc2cccc(-c3nc4ncccc4o3)c2C)cc1	.	33.0	/	.	.	.	.
O=C(Nc1ccc(Br)c2ccccc12)c1ccc2ccccc2c1O	.	.	.	.	.	/	/
SMILES	PERK inhibitor	S1P4 antag	S1P3 antagonist	Calpain2 inh	S1P4 agonist	S1P4 antag conf	S1P1 antagonist
Cc1ccc(Nc2cc(C)nn2-c2nc(C)cc(=O)[nH]2)cc1	.	92.2	.	.	.	114.1	94.7
CC/C(C)=N\Nc1nc(-c2cc3cc(OC)ccc3oc2=O)cs1	.	.	.	.	.	/	/
S=C1NC[C@H](CC2CCCCC2)N1CC1CCCCC1	.	.	.	.	.	/	/
CC(C)[C@H](NC(=O)OC(C)(C)C)c1nnc(S(=O)(=O)Cc2c(F)cccc2Cl)o1	/	/	.	/	/	/	/
CCOC(=O)C1(C)NC(c2cccs2)C2C(=O)N(c3ccc(OC)cc3)C(=O)C21 (stereo not drawn)	.	.	.	.	.	/	/
Cc1ccccc1CC1(CO)CCCN(C(=O)c2ccccc2Cl)C1 (stereo not drawn)	.	.	.	.	.	/	/
CC1=C(C)/C(=N\OS(=O)(=O)c2ccccc2)C=CC1=O	.	42	/	.	.	69	.
CC(C)[C@H](NS(=O)(=O)c1cccc(C(F)(F)F)c1)C(=O)OCC(N)=O	.	.	.	.	.	/	/
CC1(c2ccc3noc(-c4cccc(F)c4)c3c2)OCCO1	.	.	.	.	.	/	/
Cc1ccccc1CS(=O)(=O)c1nnc([C@H](CC(C)C)NC(=O)OC(C)(C)C)o1	.	86	.	.	.	113	.
Cc1nc(-c2ccc(Cl)cc2)sc1C1(C)CC(c2cccc([N+](=O)[O-])c2)=NO1 (stereo not drawn)	/	/	/	.	/	/	/
CC1=C(C(=O)Nc2ccc([N+](=O)[O-])cc2)C(c2cccc(C(F)(F)F)c2)NC(=S)N1c1ccccc1 (stereo not drawn)	.	31	/	.	.	33	.
CC(NC(=O)CN(c1cccc(C(F)(F)F)c1)S(=O)(=O)c1ccc(Cl)c([N+](=O)[O-])c1)c1ccccc1 (stereo not drawn)	.	44	.	.	.	87	53
Cn1c(=O)c2c(ncn2CC(=O)N2CCN(C(=O)c3ccco3)CC2)n(C)c1=O	.	.	.	.	.	/	/
CS(=O)(=O)c1nc(-c2cccs2)cc(C(F)(F)F)n1	.	39.4	/	.	.	118.5	40.8
N#Cc1ccc(C(=O)NC2CCCc3ccccc32)cc1 (stereo not drawn)	.	.	.	.	.	/	/
CC(C)(C)OC(=O)N[C@@H](Cc1ccccc1)c1nnc(S(=O)(=O)Cc2cccc(F)c2)o1	.	78	.	.	.	94	.
O=C(Nc1cccc(S(=O)(=O)N2CCCCC2)c1)c1ccc([N+](=O)[O-])o1	.	53.8	.	.	.	95.2	.
COc1ccc(NC(=O)C(c2ccccc2)N2CCN(c3ccccn3)CC2)cc1Cl (stereo not drawn)	.	.	.	.	.	/	/
Cc1n[nH]c(C)c1N1C(=O)c2cccc3cc(Br)cc(c23)C1=O	.	.	/	.	.	/	/
Cc1ccn2cc(C34CC5CC(CC(C5)C3)C4)nc2c1	.	.	.	.	.	/	/
Cc1cccc(OCCSc2nc(N)cc(N)n2)c1	.	.	.	.	.	/	/
CCCS(=O)(=O)c1nnnn1-c1cccc(OC)c1	.	38	.	.	.	111	.
C=CCn1c(SCc2ccc(F)cc2)nnc1-c1sc2nc(C)cc(C)c2c1N	.	.	.	.	.	/	/
Cc1ccc2cc(/C=C/C(=O)c3ccco3)c(Cl)nc2c1	.	37	.	.	.	68	.
CCN(CC)S(=O)(=O)c1cccc(NC(=O)COC(=O)/C=C/c2cccs2)c1	.	.	.	.	.	/	/
CCOCCCNS(=O)(=O)c1ccc(NC(=O)CN2C(=O)c3ccccc3C2=O)cc1	.	.	.	.	.	/	/
Cc1ccc(S(=O)(=O)N(C)C)cc1NC(=O)C(C)Sc1ccccc1 (stereo not drawn)	.	.	.	.	.	/	/
COc1ccc(CN(C(=O)c2oc3ccccc3c2C)C2CCS(=O)(=O)C2)cc1OC (stereo not drawn)	.	32	.	.	.	.	.

Source: PubChem
